Assay outcomes from PubChem BioAssay.
In the library only some 3.3% were active in any assay of this set; here they are far more common.
NS1 function inh – influenza NS1 inhibition; Potency, µM (series often up to 46.1 µM), inactives show top-dose activity, positive = more growth; AID 2326; 270,000 compounds, 0.4% hits; calls by dose curve; also: actives are rising curves; nearly all actives have a fitted effect of over 50% in size
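A cell-based growth assay was used: compounds that relieve NS1-induced slow growth of budding yeast raise OD600. Assay medium was yeast nitrogen base with ammonium sulphate and -URA supplement, pH 6.0, with 2% galactose.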
RE007 growth inh – less growth of the S. pombe RE007 Vpr strain | S. pombe RE007 Vpr strain, BacTiter-Glo ATP luminescence, 24 h | Potency, µM (doses to about 92.2 µM), for the others: top-dose activity change, negative = less growth, usual class: inhibitors | AID 651644 | 360,000 compounds, 0.21% hits; active = well fitted falling curve with a large enough effect; inconclusive = small, poorly fitted or top-dose-only effect; inactive = no such curve, though single readings can be large or run the other way; also: % is scaled to controls: 0 for no effect and ±100 for the full control effect; nearly all actives have a fitted effect of over 50% in size
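Fission yeast RE007 carrying one integrated HIV-1 vpr copy, seeded at OD 0.01 in PMG+AL medium with 23 nL pinned compound. Grown 24 h at 30 degrees; viability read by BacTiter-Glo luminescence after 5 min.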
Tb PYK inh – inhibitors of Trypanosoma brucei pyruvate kinase. Q57TT1. TbPYK enzyme, Kinase-Glo Plus ATP luminescence, 45 min. Potency, µM (titrated, usually from 76.8 µM), without a hit: at the highest dose activity, negative = inhibition, hits mostly inhibitors. 410,000 compounds, 0.12% hits; also: % is scaled to controls: 0 for no effect and ±100 for the full control effect; nearly all actives have a fitted effect of over 50% in size
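Screened from lowest to highest concentration, compounds were pinned into TbPYK/substrate mixtures, and ADP (130 uM final) was added. Plates sat at room temperature for 45 min prior to Kinase-Glo Plus detection by luminescence.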
Sm TGR block – S. mansoni TGR enzyme inhibition; Q962Y6; purified TGR, DTNB reduction, TNB absorbance 405 nm; Potency, µM (titrated, usually from 114 µM), without a hit: at the top dose activity change, negative = inhibition, hits mostly inhibitors; 360,000 compounds, 3% hits; also: % is scaled to controls: 0 for no effect and ±100 for the full control effect; nearly all actives have a fitted effect of over 60% in size
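First, TGR (20 nM dispensed) and NADPH were mixed with compound. Second, a 15 min room-temperature incubation followed. Third, further NADPH and then DTNB were added to start the reaction. Finally, TNB absorbance was monitored kinetically.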
SARS PLpro yeast – blocks SARS-CoV papain-like protease in a yeast assay; S. cerevisiae expressing SARS-CoV PLpro, growth rescue; Potency, µM (series often up to 32.9 µM), without a hit: top-dose activity, positive = growth rescue, hits mostly activators; 330,000 compounds, 0.19% hits; calls by dose curve; also: 0% is about no effect; nearly all actives have a fitted effect of over 55% in size
LmPK inh – blocks Leishmania mexicana pyruvate kinase activity. 290,000 compounds, 0.37% hits. purified LmPK, Kinase-Glo ATP luminescence, 1 h. Potency, µM (series often up to 57.5 µM), for the others: top-dose activity change, negative = inhibition, most hits filed as inhibitors. Q27686; also: % is scaled to controls: 0 for no effect and ±100 for the full control effect
Target sequence (Q27686 whole entry, looked up): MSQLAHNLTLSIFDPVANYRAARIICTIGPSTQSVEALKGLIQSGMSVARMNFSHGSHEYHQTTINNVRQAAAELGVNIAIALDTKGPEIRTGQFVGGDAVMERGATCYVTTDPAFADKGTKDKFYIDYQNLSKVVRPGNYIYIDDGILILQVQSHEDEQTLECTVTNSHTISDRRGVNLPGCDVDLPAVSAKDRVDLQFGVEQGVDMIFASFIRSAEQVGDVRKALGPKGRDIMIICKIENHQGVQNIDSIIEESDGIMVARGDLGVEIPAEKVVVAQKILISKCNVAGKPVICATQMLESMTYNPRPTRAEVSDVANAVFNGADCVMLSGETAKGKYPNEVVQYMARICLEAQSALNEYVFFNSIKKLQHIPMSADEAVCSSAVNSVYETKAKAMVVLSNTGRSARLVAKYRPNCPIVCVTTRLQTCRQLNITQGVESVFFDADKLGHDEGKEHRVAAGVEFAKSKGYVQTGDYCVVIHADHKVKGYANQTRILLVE
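Purified LmPK (0.1 nM) converted ADP (0.1 mM) to ATP with PEP (0.5 mM) in imidazole buffer pH 7.2 with KCl and MgCl2, 1 h at room temperature. ATP was read by Kinase-Glo luminescence; data normalized to uninhibited and no-enzyme controls.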
Starred values were filed as active, the others as inactive; ? = inconclusive; · = not tested or not shown; [ ] = dose if it differs, or a comment. Unless noted, calls follow the shape of the dose curve; as a rule, active = well fitted curve in the direction sought with a large enough effect; inconclusive = small, poorly fitted or top-dose-only effect, or another doubt; inactive = no such curve, though single readings can be large; an effect the other way counts as inactive or inconclusive. Potency is read from the fitted curve at half-maximal effect.

SMILES | NS1 function inh | RE007 growth inh | Tb PYK inh | Sm TGR block | SARS PLpro yeast | LmPK inh
O=C1/C(=C\c2cccc(O)c2O)SC(=S)N1Cc1ccccc1 | -18.2% | ? | -19.3% | -4.0% | -8.9% | -3.2%
Oc1ccc(C[C@H]2NCCc3cc(O)c(O)cc32)cc1O | 5.6% | -11.7% | 10.8% | 17.8µM* | -2.6% | ?
COc1ccc(C(=O)Nc2cc(C(=O)c3ccccc3)c(C)oc2=O)cc1 | -222.3% | 11.2µM* | -24.3% | 6.31µM* | -33.1% | 2.6%
O=C(Nc1cc2ccccc2oc1=O)c1ccccc1 | · | -4.3% | -16.0% | 23.3% | -4.3% | 4.47µM*
COc1ccc(C2NC(=O)NC(O)(C(F)(F)F)C2C(=O)c2ccc(F)cc2)cc1 (stereo unspecified) | 1.9% | 4.7% | -9.3% | 44.7µM* | -2.2% | -0.9%
O=C(CSc1nnc(C2CC2)n1Cc1ccco1)NCC(F)(F)F | · | -14.2% | 0.4% | 35.5µM* | 3.4% | 6.4%
CC1CCN(C2CC(=O)N(c3ccccc3)C2=O)CC1 (stereo unspecified) | -46.4% | 20µM* | -1.7% | 28.2µM* | -6.6% | -0.2%
COc1cc(OC)c(NS(=O)(=O)c2cc(-c3cnc(C)o3)ccc2OC)cc1Cl | · | · | 9.1% | -5.8% | · | ·
CCOC(=O)CNC(=O)CSc1nnc(-c2ccco2)n1Cc1ccco1 | ? | 14.4% | ? | 25.1µM* | 0.7% | 1.6%
O=C1/C(=C/c2ccco2)SC(=S)N1CCC(=O)N1CCCCC1CCO (stereo unspecified) | 17.0% | -10.1% | -20.8% | 22.4µM* | 15.4% | 14.0%
Cc1csc(=O)n1CC(=O)OCc1nnc(-c2ccc([N+](=O)[O-])cc2)o1 | · | -5.2% | -3.7% | 1.7% | -0.5% | ·
CN1CCN(c2ncc3nc(-c4cccs4)c(=O)n(C[C@H]4CCCO4)c3n2)CC1 | · | · | -5.7% | · | · | ·
CN(C)C1C(=O)C(C(N)=O)=C(O)C2(O)C(=O)C3=C(O)c4c(O)cccc4C(C)(O)C3C(O)C12 (stereo unspecified) | 7.8% | 3.9%[18.4 µM] | -21.0% | 31.6µM* | -13.7% | -4.8%
CN1CCN(CCCNN)CC1 | 1.8% | · | · | · | · | ·
CCOc1ccc(CNC(=O)C2CCN(C(=O)c3sccc3-n3cccc3)CC2)cc1 | · | · | -4.4% | 7.6% | · | ·
COc1ccc(CNCC(O)COc2ccc3[nH]c(=O)ccc3c2)cc1OC (stereo unspecified) | · | · | -6.4% | · | · | ·
Cc1cccc(CS(=O)(=O)c2ncc(Cl)c(C(=O)Nc3c(C)cccc3C)n2)c1 | -43.4% | -16.4% | -11.7% | 7.08µM* | -14.1% | -8.2%
CCOC(=O)Nc1ccc(S(=O)(=O)Nn2cnnc2)cc1 | ? | 5.4% | 11.1% | 1.4% | 22.4µM* | 2.9%
CCSc1ncc(Cl)c(C(=O)N(Cc2ccccc2Cl)C2CCS(=O)(=O)C2)n1 (stereo unspecified) | · | · | -1.9% | 6.3% | · | ·
O=C(NC(=S)Nc1ccc(S(=O)(=O)Nc2nccs2)cc1)c1ccc(F)c(F)c1 | 8.8% | 3.0% | -7.1% | ? | 16.0% | 0.6%
CCC(=O)NCCC(c1ccco1)c1ccccc1OC (stereo unspecified) | ? | 4.6% | 0.5% | 25.1µM* | -6.6% | -0.9%
COc1ccc(NC(=O)c2nc(S(=O)(=O)Cc3cccc(C)c3)ncc2Cl)c(OC)c1 | -1.5% | -10.9% | -5.7% | 8.4% | 8.0% | 4.3%
NS(=O)(=O)c1ccc(N=Nc2c[nH]c(=O)c(O)c2)cc1 | 2.8% | -20.3% | ? | 8.91µM* | 9.0% | ?
COc1cc(/C=C2\C(=N)N3N=CSC3=NC2=O)ccc1OS(=O)(=O)c1ccccc1[N+](=O)[O-] | 0.2% | -4.8% | 2.8% | -29.7% | -1.3% | -6.9%
CC1CCc2c(c3ccccc3n2C(=O)CCl)C1 (stereo unspecified) | -41.0% | -21.3% | -15.8% | 8.91µM* | 4.1% | 6.7%
SMILES | NS1 function inh | RE007 growth inh | Tb PYK inh | Sm TGR block | SARS PLpro yeast | LmPK inh
CC(=O)Oc1c(Br)cc(N(C(C)=O)S(=O)(=O)c2ccccc2)c2ccccc12 | -9.2% | 2.1% | -18.4% | 3.55µM* | -7.6% | ?
Cc1ccc2scc(N3CCCC(C)C3)c(=O)c2c1 (stereo unspecified) | · | · | -0.3% | 3.9% | · | ·
Cc1ccc(-c2nn(-c3ccccc3)cc2C(N)=O)o1 | -0.6% | 1.2% | -18.0% | 20µM* | -1.5% | 1.3%
O=C1/C(=C\c2cc([N+](=O)[O-])ccc2O)SC(=S)N1Cc1ccc(Cl)cc1 | -52.2% | 39.8µM* | -3.4% | -7.0% | -8.0% | 0.8%
O=C(NCc1cccnc1)/C(=C\c1ccc(-c2ccc(Br)cc2)o1)S(=O)(=O)c1ccccc1 | 2.9% | -0.4% | -0.8% | 50.1µM* | ? | 2.7%
CCCCCCCCCCCCCCCCn1cc[n+](C)c1 | -90.3% | 14.1µM* | -2.3% | 13.1% | -1.5% | 3.1%
Cc1ccc(-n2nnnc2CCl)cc1 | 14.1% | 16.1% | -5.1% | 5.62µM* | 0.0% | -2.3%
COc1ccc2nc(NC(=O)c3nc(S(=O)(=O)Cc4cccc(C)c4)ncc3Cl)sc2c1 | · | · | 0.6% | ? | · | ·
C#C[C@]1(O)CC[C@H]2[C@@H]3CCC4=CCCC[C@@H]4[C@H]3C(=C)C[C@@]21CC | · | · | 6.9% | · | · | ·
Cc1ccc(C)n1C1CCS(=O)(=O)C1 (stereo unspecified) | 2.8% | 11.1% | -2.9% | -28.5% | 3.5% | 0.2%
CCCC(=O)c1ccc(CP(=O)(OCC)OCC)o1 | -1.5% | 2.3% | -1.0% | 12.6µM* | -0.7% | -3.4%
CCCCC(CCC(=O)O)(C(=O)OCC)c1csc(Nc2ccc(OCC)cc2)n1 (stereo unspecified) | 12.0% | -0.2% | -8.5% | 50.1µM* | -0.8% | 1.2%
CC(=O)Nc1ccc2c(c1)Cc1ccc(Cl)cc1-2 | · | -8.1% | 4.1% | · | · | ·
Cc1ccc(CNC(=O)CCC2CCCN(Cc3cccc4c3OCO4)C2)o1 (stereo unspecified) | 1.4% | -3.4% | -1.1% | ? | -2.1% | 11.4%
CCC(C)C(C(=O)OCC[N+](C)(CC)CC)c1ccccc1 (stereo unspecified) | · | · | 0.6% | · | · | ·
CC(=O)Nc1ccc2c(c1)Cc1cc(N3C(=O)C=CC3=O)ccc1-2 | · | 4.47µM* | ? | · | · | ·
CCCNC1=C(C)C(=O)C2=C(C1=O)C(COC(N)=O)[C@]1(OC)C3NC3CN21 (stereo partly specified) | 0.5% | 0.0% | 0.8% | 35.5µM* | 1.2% | -5.1%
Oc1ccc(NCc2ccccc2OCc2ccc(Cl)cc2)cc1 | · | · | 4.0% | 44.7µM* | · | ·
